Source: ChEMBL document CHEMBL4513216, “Probing the Open Global Health Chemical Diversity Library for Multistage-Active Starting Points for Next-Generation Antimalarials” (ACS Infect Dis, 2020)
Among all 65,000 compounds or so, about 2,100 (3.2%) showed an effect of 50% or more. The median lay at about -52%. Many of the other results were omitted from the sample, so strong results are more common in it than they were.

The molecules below were run on Plasmodium falciparum (assay: Screen against P. falciparum Asexual Blood Stage (ABS), at 5uM). Details: tested at 5 uM.
Assay type: functional, Dd2

Structure (SMILES)	INHIBITION
CC(=O)N1CC2(CCCN(Cc3ccc(Cl)cc3)C2)Cc2ccccc21 (centres undefined)	-0.688%
Cc1cc(NCc2ccc(C#N)cc2)n2nc(C)cc2n1	-88.7%
Cc1csc(CNC(=O)NCC(O)c2ccc(F)cc2)n1 (centres undefined)	-12.9%
CCCN1CCC2(CC1)COc1ccccc1S(=O)(=O)N(CC1CC1)C2	-32.6%
Cc1cccc2cc(CO)c(N3Cc4cnc(C(C)(C)C)nc4C3)nc12	66.5%
Cc1ccc(NC2CCN(C(=O)c3c(C)noc3C)CC2)nn1	-103%
Cc1cc(C(=O)N2CCCC(n3cncn3)C2)on1 (centres undefined)	-247%
COc1ccc(CC(=O)N2CCCC(n3nc(C)cc3C)C2)cc1 (centres undefined)	-9.14%
CNS(=O)(=O)CCCN(C)Cc1cc(C)ccc1OC	26.6%
COCCN1CCOCC2(CCCN(Cc3cccc(F)c3)C2)C1 (centres undefined)	9.71%
Cc1noc([C@@H]2C[C@H]3CN(Cc4scnc4C)C[C@H]3O2)n1	-40.7%
Cn1cc(CN2C[C@@H]3COC[C@]3(COCC3CC3)C2)cn1	-11.4%
Cc1ccc(CN2CCCC3(COCCN(Cc4c[nH]nn4)C3)C2)s1 (centres undefined)	37.3%
CCn1ccnc1C1CCCN(c2nccc3ccccc23)C1 (centres undefined)	30.8%
CSCCNc1ccc(C(=O)N(C)Cc2ccc3ccccc3n2)cn1	-73.9%
Cc1cccc(C(C(=O)N(C)Cc2ccon2)N(C)C)c1 (centres undefined)	-2.4%
CNS(=O)(=O)c1cccc(C(C)NCc2ccsc2)c1 (centres undefined)	67.2%
CCN(CC1CN(Cc2ccn(C(C)C)n2)CCO1)c1cccnn1 (centres undefined)	-94%
CNS(=O)(=O)c1cccc(C(C)NCc2cccc(OC)c2)c1 (centres undefined)	3.75%
Cc1ccnn1CCC(=O)N1CCC(c2cnccn2)CC1	-164%
Cc1nc(OCC(=O)N2CCCC2)cc(-n2cccn2)n1	-111%
Cc1c(CN2CCCC2(C)C(=O)N2CCOCC2)cnn1C (centres undefined)	-23.9%
CSC(C)(C)CNC(=O)NC1CCN(CC2CC2)C1 (centres undefined)	-35.8%
CN1CCCC(CCCc2cccnc2)(C(N)=O)C1 (centres undefined)	-103%
O=C1CC2(CCN(Cc3ncc[nH]3)CC2)CN1Cc1cc(F)cc(F)c1	-147%
CCCNS(=O)(=O)Cc1ccc(Br)cc1	-14.1%

Structure (SMILES)	INHIBITION
COC(=O)c1ccc(NC(C)c2ccc3c(c2)NC(=O)CO3)nn1 (centres undefined)	-143%
COCC(=O)N1CCOC2(CCCN(c3cnccn3)C2)C1 (centres undefined)	-88.3%
COCc1ccccc1CNCc1c(C)nn(C)c1N(C)C	-36.8%
CCOc1ccc(NC(=O)NCCS(=O)(=O)CC)cc1C	4.65%
COc1nccc(N2CC[C@@H](N3CCC(O)CC3)[C@H](O)C2)c1C#N	-75.9%
CN(C)C(=O)N1CC2(CCNCC2)c2cc(Cl)ccc21	25.5%
Cc1ccccc1SC1CCN(C(=O)CCCS(N)(=O)=O)CC1	-124%
COc1cn(-c2ccccc2)nc1C(=O)NCCN1CCCC(C)C1 (centres undefined)	-57.1%
CN(C)CC(C)(C)Cn1cnc(-c2ccccc2)c1-c1ccncc1	1.44%
CCc1nccn1-c1cccc(C2CCCN(C3CCCCC3)C2)n1 (centres undefined)	53.2%
OCCN1CCc2[nH]nc(C(c3ccccc3)c3ccccc3)c2C1	61.7%
COCCN1CCC(CNC(=O)C2(c3cccc(Cl)c3)CC2)C1 (centres undefined)	-0.48%
CN(Cc1ccccn1)C1CCCN(Cc2noc(C3CC3)n2)C1 (centres undefined)	-128%
CC(O)CN1CCC(CNCc2ccccc2OC(F)(F)F)CC1 (centres undefined)	67.7%
CC(=O)N1CCC(NC(=O)N(C)Cc2c(C)noc2C)CC1	51.4%
C[C@@H]1CN(CCOCc2ccccc2)CC[C@@]1(O)C1CCC1	54.7%
COc1ccccc1C1(CNc2cn[nH]c(=O)c2Cl)CCOCC1	-28.1%
CNC(=O)N1CCC2(CC1)c1ncc(-c3cccc(F)c3)n1CCN2C	-74%
CC(C)c1nc(N2CCC(N3CCCC(O)C3)CC2)c2cnn(C)c2n1 (centres undefined)	-33.8%
Cn1ncc2c(N[C@H]3CCCC[C@@H]3O)nc(C(C)(C)C)nc21	-65.3%
CCC(NC(=O)CN(C)Cc1ccc(C)o1)c1ccc(Br)cc1 (centres undefined)	37.3%
CO[C@@H]1CCN(Cc2cccs2)[C@H]1Cc1ccncc1	-27.7%
COC(=O)N1CCCCC1C(=O)N1CCN(c2cccnc2)CC1 (centres undefined)	-87.5%
Oc1ccc(CCC2CCCCN2Cc2noc(C3CC3)n2)cc1 (centres undefined)	-61.9%
Cc1cc(C)cc(CNC(C)c2c(C)nn(C)c2C)c1 (centres undefined)	49.4%
COc1ccccc1S(=O)(=O)N1CC(N(C)C)Cc2ccccc21 (centres undefined)	64.1%

Structure (SMILES)	INHIBITION
Cc1nc(CN2CCc3ncnc(-c4cccnc4)c3CC2)cs1	-30.7%
CCc1c(C)nc2cc(C3CCN(Cc4cccnc4)C3)nn2c1O (centres undefined)	-81.6%
Cc1cc(N2CCC(c3ncc[nH]3)CC2)cc(C)n1	-26.7%
CC1(c2ccccc2)CCCN(Cc2cncn2C2CC2)C1 (centres undefined)	67.2%
CN1CCCN(c2nccc(-c3c[nH]c4ccc(Br)cc34)n2)CC1	43.1%
CCN1CCC(CNCc2c[nH]nc2C(C)(C)C)C1 (centres undefined)	-143%
O=C(c1cccnc1SC/C=C/c1ccccc1)N1CC[C@H](O)C1	-66.8%
CNc1nc(C2CCCN2C(C)=O)nc2c1CN(C1CCCC1)CC2 (centres undefined)	-71.7%
CC(=O)Nc1ccc(OCc2noc(C(=O)N3CCCCCC3)n2)cc1	-83.9%
CCc1nc2c(s1)C(N(C)C(=O)c1csnn1)CCC2 (centres undefined)	-32.3%
N[C@@H]1CCCN(C(=O)Cc2c[nH]c3ccccc23)[C@H]1c1ccccc1F	65.8%
O=C1CC(c2ccc(C(=O)O)cc2)c2c(sc3c2CCCC3)N1 (centres undefined)	-3.15%
O=C1NC(c2ccccc2)=N[C@@]12CC[C@@H]1CN(Cc3ccccc3)C[C@@H]12	42.6%
Cc1ccc(S(=O)(=O)N2CCC(S(=O)(=O)c3nncn3C)CC2)cc1C	-31.9%
N#Cc1ccc(CNC2CCN(CCc3ccncc3)CC2)cc1	56.7%
CC(C)Nc1nc(N2CCCC2)nc2c1CN(C)CC2	48.5%
Cc1ccccc1CN1CCC(NCC2CNc3ccnn3C2)CC1 (centres undefined)	67.1%
Cc1cc(N2CCCN(Cc3ccc(C)o3)CC2)ccn1	35.2%
O=C(NCCO)C1(Cc2ccccc2-c2cccnc2)CCOCC1	-31.7%
CC(C)c1cc(C2CCN(C(=O)Cn3nc4ccccc4n3)CC2)[nH]n1	-107%
Cc1n[nH]cc1CNCC1(c2ccc3c(c2)OCO3)CCOCC1	-37.3%
Cc1c(C)n(Cc2ccncc2)c2nc3c(c(N)c12)CCCCC3	21%
COc1cccc(CC2CCCN2Cc2nccn2C)c1 (centres undefined)	52%
Cc1cc(CN(C)Cc2ncc(-c3ccccc3)o2)no1	-107%
CCn1cc(-c2cc(-c3cc(CN(C)C)cs3)nc(N)c2C#N)c(C)n1	60.3%
Cc1cc2ccccc2n1CCC(=O)NCc1ncc[nH]1	-0.748%

Structure (SMILES)	INHIBITION
c1cn(Cc2ccc(N3CCCN(C4CCCC4)CC3)nc2)cn1	-80%
O=C(CCn1cccn1)NCC(c1cccs1)N1CCOCC1 (centres undefined)	-64.1%
CC(C)(C)c1nc(CNc2ccccc2SCCC(N)=O)cs1	-98.5%
CC(C)N1[C@H](Cn2cccn2)C[C@@H]2CN(Cc3ccoc3)CC[C@@H]21	40.6%
COCCn1cncc1Cn1cccc(C(F)(F)F)c1=O	-90.4%
Cn1ccnc1CN1CCC(c2ccnc(-c3cccc(O)c3)c2)C1 (centres undefined)	30.7%
Cc1cnn(C2CN(CCOc3cccc(C#N)c3)C2)c1	-128%
O=C(c1sccc1C1CC1)N1CCN(Cc2cscn2)CC1	-52.2%
COc1c(CNCc2ccccc2Cn2cccn2)c(C)nn1C	57.4%
O=C(Cc1cccs1)Nc1cnn(C2CCOCC2)c1	-142%
CC(C)c1ncc2c(n1)CN(c1ncnc3[nH]ccc13)CC2	4.74%
CCCn1ccnc1CN1CCCC(O)(CN(C)C)CC1 (centres undefined)	-44.8%
CN1C[C@H](c2ccccc2)[C@H]2CN(C(=O)Cc3ccc(O)cc3)CC[C@H]21	58%
CC(C)(NCc1cccc(C(N)=O)c1)c1ccc2c(c1)OCO2	19.8%
CCCN(CCOC)C(=O)c1cc(Cn2c(C)nc3ccccc32)[nH]n1	-11.8%
CCc1[nH]c2c(CNC(=O)[C@@H]3CCCN3C)cc(C)cc2c1C	60.4%
Cc1cc(C(=O)N2CCN(c3nc4c(C(C)C)cccc4s3)CC2)on1	35.8%
Cc1cc(CN(C)CC2CCCN(CCc3ccc(Cl)cc3)C2)[nH]n1 (centres undefined)	-65.3%
CN(CCc1ccccc1)Cc1c(C2CCNCC2)[nH]c2ncccc12	54.6%
O=S(=O)(NC1CCC12CCN(CC1CCOCC1)CC2)c1ccccc1 (centres undefined)	-62.3%
O=C1OCCN1CC(=O)N1C[C@@H]2CC[C@H]1CN(Cc1cscn1)C2	-150%
CC(C)N1CCC(CNC(=O)COc2ccc(F)cc2F)C1 (centres undefined)	53.3%
O=C(c1cnco1)N1CCC(Cc2cnc3ccccc3c2)CC1	-56.6%
O=C(NCC(O)COc1ccccc1)Nc1nncs1 (centres undefined)	-50.2%
CCOC(=O)c1nc(COc2ccc(CC(N)=O)cc2)no1	-26%
O=C(Cc1ccsc1)N1CCCC(c2n[nH]c3ncccc23)C1 (centres undefined)	-37.1%
